“And” between values parts separate entries of the source, which are not always exact repeats. Identical values can stand only once. Records with an inconclusive call do not appear. Some compounds were tested as several samples or in several runs, with calls that do not always agree. The source made the active and inactive calls. Rule for the calls: active = hit-call score of the fitted dose curve at least 0.9, where 1 is the maximum; inconclusive = response in the unintended direction; inactive = score below 0.9.
Experiment: ACEA_AR_antagonist_AUC_viability: ACEA Biosciences xCELLigence Real-Time Cell Analysis on Androgen Receptor Antagonism for Viability (AID 2283776);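 note: area under impedance growth curve at 80 h after dosing as viability; hits lower the growth signal relative to DMSO meaning cytotoxicity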
Description: ACEA_AR_antagonist is a cell-based, single-readout assay that uses 22Rv1, a human prostate cancer cell line, with measurements taken at 80 hours after chemical dosing in a 384-well plate, although TO5 and TO6 (mc0.srcf) used a 96-well plate. Differences in plate size can be ignored given data normalization.ACEA_AR_80hr is one of two assay component(s) measured or calculated from the […] assay. It is designed to make measurements of real-time cell-growth kinetics, a form of growth reporter, as detected with electrical impedance signals by Real-Time Cell Electrode Sensor (RT-CES) technology.Data from the assay component ACEA_AR_antagonist_AUC_viability was analyzed in the positive analysis fitting direction relative to DMSO as the negative control and baseline of activity. Using a type of growth reporter, loss-of-signal activity can be used to understand changes in the viability. Furthermore, this assay endpoint can be referred to as a secondary readout, because this assay has produced multiple assay endpoints where this one serves a viability function. To generalize the intended target to other relatable targets, this assay endpoint is annotated to the cell cycle intended target family, where the subfamily is cytotoxicity.
The xCELLigence system Multi-E-Plate stations were used to measure the time-dependent response to chemicals. Each compound was tested in an eight-point, 1:4 serial dilution series starting at a maximum final concentration of 100 uM. A maximum starting concentration of 0.5% DMSO was present in the 100 uM chemical samples and was diluted along with the test article dilution series. The screen was performed in biological duplicate using two separate, 96-well, E-Plates 96 for each dilution series (n = 2). Positive controls (MG132 and testosterone) and a negative control (assay media) were tested in quadruplicate on each testing plate. Then, 0.5% and 0.125% DMSO were tested in duplicates in each plate to serve as solvent controls for the 2 highest concentrations of testing compounds: 100 uM and 25 uM. Reference compounds were tested with 8 concentrations with 1:5 serial dilutions. All screening was carried out by ACEA Biosciences, Inc. (San Diego, CA). 22Rv1 cells purchased from ATCC were maintained in media supplemented with 10% fetal bovine serum (FBS). Before screening, 22Rv1 cells were preconditioned in assay medium. Cells were then detached and seeded in E-Plates 96 in assay medium. After overnight monitoring of growth once every hour, compounds were added to […] cells and remained in the medium until the end of the experiment. Cellular responses were then recorded once every 5 min for the first 5 h, and once every hour for an additional 100 h.

| Compound | AC50 | outcome |
| --- | --- | --- |
| O=C(NC(=O)c1c(F)cccc1F)Nc1cc(Cl)c(OC(F)(F)C(F)C(F)(F)F)cc1Cl (stereo not given) | 5.68 µM (active) |  |
| CCC[CH2][Sn]([CH2]CCC)([CH2]CCC)[CH2]CCC | 29.9 µM (active) |  |
| OCCN(CCO)CCO |  | inactive |
| CNC(=O)O/N=C/C(C)(C)S(C)(=O)=O |  | inactive |
| N#CCC#N |  | inactive |
| CCC[CH2][Sn]([Cl])([Cl])[CH2]CCC | 3.75 µM (active) |  |
| O=C(CBr)c1ccc(O)cc1 |  | inactive |
| COc1ccc(N)cc1 |  | inactive |
| CCOCn1c(-c2ccc(Cl)cc2)c(C#N)c(Br)c1C(F)(F)F | 7.97 µM (active) |  |
| CC(C)O.CC(C)O.OCCN(CCO)CCO.OCCN(CCO)CCO.[Ti] |  | inactive |
| Nc1ccc(N)cc1 |  | inactive |
| COCCl |  | inactive |
| N#CCCC(Br)(C#N)CBr (stereo not given) |  | inactive |
| O=c1nc(O)n(Cl)c(=O)n1Cl |  | inactive |
| COC(=O)Nc1cccc(OC(=O)Nc2cccc(C)c2)c1 |  | inactive |
| O=C(NC(=O)c1c(F)cccc1F)Nc1ccc(Cl)cc1 |  | inactive |
| Oc1c(Br)cc(Br)cc1Br |  | inactive |
| O=S1OC[C@@H]2[C@H](CO1)[C@]1(Cl)C(Cl)=C(Cl)[C@@]2(Cl)C1(Cl)Cl (stereo not given in full) |  | inactive |
| CC(C)N(C(=O)CCl)c1ccccc1 | 16.6 µM (active) |  |
| CCCCCCCCCCCCc1cccc(S(=O)(=O)O)c1 | 75 µM (active) |  |

| Compound | AC50 | outcome |
| --- | --- | --- |
| O=C(O)C1(c2ccc3c(c2)OC[C@H](Cc2ccc(-c4ccccc4)cc2)[C@H]3O)CCCC1 |  | inactive |
| CCN(CCO)CCO |  | inactive |
| O=C(N[C@H]1CN2CCC1CC2)c1ccc2c(c1)OCCO2 |  | inactive |
| O=CCCl |  | inactive |
| CCCCCCCCCCCCOS(=O)(=O)O | 72.1 µM (active) | inactive |
| Cc1cc(Cl)ccc1OCCCC(=O)O |  | inactive |
| Oc1cc(Cl)c(Cl)cc1Cl | 71.8 µM (active) |  |
| COc1ccccc1N |  | inactive |
| COc1nn(C(=O)NS(=O)(=O)c2ccccc2OC(F)(F)F)c(=O)n1C |  | inactive |
| CC(=Cc1ccccc1)[N+](=O)[O-] | 6.31 µM (active) |  |
| CN(C)C(=S)S |  | inactive |
| Clc1cccc(Cl)c1 |  | inactive |
| CC(C)=CC1C(C(=O)OCc2cccc(Oc3ccccc3)c2)C1(C)C (stereo not given) |  | inactive |
| N#Cc1cccnc1 |  | inactive |
| CC(C)(C)c1ccccc1O |  | inactive |
| CCCCCCCCCCCCN(C)C |  | inactive |
| CC(O)(CS(=O)(=O)c1ccc(F)cc1)C(=O)Nc1ccc(C#N)c(C(F)(F)F)c1 (stereo not given) | 21.4 µM (active) and 9.65 µM (active) |  |
| Cc1cc(Cl)ccc1O |  | inactive |
| O=c1[nH]c(=O)n(Cl)c(=O)n1Cl |  | inactive |

Reference: PubChem BioAssay (EPA / NIEHS)
